# Experimental data as given in PubChem BioAssay AID1220 (Sanford-Burnham Center for Chemical Genomics, 2008).
# “And” between values parts separate entries of the source, which are not always exact repeats. Equal entries are not always repeated. In all, about 190,000 compounds went through this assay and about 1,300 (0.68%) were called active. The list comes from a sample in which actives are over-represented; it also holds similar structures and randomly drawn compounds. Unmarked numbers belong to inactive results. No stated cut-off is given here; in the data, active means inhibition above about 50%; inactive means the rest.
# Molecular target: Mannose-6-phosphate isomerase (Homo sapiens) (UniProt P34949)
# Test: human PMI inhibitors, high substrate, primary screen, biochemical, fluorescence intensity, high mannose 6-phosphate (AID 1220)
# Settings: recombinant PMI enzyme, coupled fluorescence intensity; at 20 µM; hits give high values
# Chain of Mannose-6-phosphate isomerase (Homo sapiens) (P34949 whole entry, looked up): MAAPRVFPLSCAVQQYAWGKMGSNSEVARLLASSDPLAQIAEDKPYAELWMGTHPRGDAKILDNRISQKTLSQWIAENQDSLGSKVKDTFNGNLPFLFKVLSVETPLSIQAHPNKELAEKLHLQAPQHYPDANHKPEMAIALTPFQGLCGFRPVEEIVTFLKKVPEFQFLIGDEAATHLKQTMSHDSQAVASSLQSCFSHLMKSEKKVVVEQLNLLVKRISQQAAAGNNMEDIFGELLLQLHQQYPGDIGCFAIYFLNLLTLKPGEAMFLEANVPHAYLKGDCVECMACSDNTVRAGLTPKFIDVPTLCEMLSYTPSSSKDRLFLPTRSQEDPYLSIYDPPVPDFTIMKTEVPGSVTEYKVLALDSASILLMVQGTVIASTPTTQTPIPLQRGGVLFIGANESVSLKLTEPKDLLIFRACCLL
row,SMILES,inhibition
1,COc1ccc(CCNC2CC(=O)N(CCc3ccc(OC)c(OC)c3)C2=O)cc1OC (centres undefined),1.6%
2,O=C(COc1cccnc1[N+](=O)[O-])NCc1cccs1,3%
3,O=C1c2cccc3cccc(c23)C(=O)N1c1nccs1,8.2%
4,Cc1cccc(C)c1NC(=S)/C(=C(\[O-])c1cccs1)[n+]1ccccc1,5.5%
5,Cn1c(CN2CCOCC2)c(C#N)c2ccccc21,3%
6,Cc1cc(C)nc(SCCn2c(N3CCC(C)CC3)nc3c2c(=O)n(C)c(=O)n3C)n1,12.2%
7,CC(C)CCN(C(=O)CNC(=O)c1cccs1)C(C(=O)NC1CCCC1)c1ccncc1 (centres undefined),-1.9%
8,Cc1cc(-c2[nH]nc3c2C(c2ccc(Cl)cc2)C(C#N)=C(N)O3)c(C)s1 (centres undefined),26.2%
9,C#Cc1ccc([C@H]2C=C(C(=O)O)O[C@@H](OCc3ccc(CO)cc3)C2)cc1,9.9%
10,Cc1ccc(S(=O)(=O)Cn2nnnc2C(C)N2CCN(C(=O)c3ccco3)CC2)cc1 (centres undefined),11.7%
11,Cc1ccc(-n2c(C)cc(C(=O)COc3cccnc3[N+](=O)[O-])c2C)cc1,54.5% (active)
12,O=C(CNC(=S)N(CCCN1CCOCC1)Cc1cccs1)N1CCCCCC1,55.1% (active)
13,Oc1ccc2ccccc2c1C=Nc1ccccc1-c1nc2ccccc2[nH]1,22.9%
14,CN(C)c1ccc(NC(=O)N2CCOCC2)cc1,63.7% (active)
15,CCCCOC(=O)c1ccc(S(N)(=O)=O)o1,-1.2%
16,N#Cc1cc(Oc2ccccc2)c(-n2nnc3ccccc32)cc1C#N,3.1%
17,COc1ccc(C(=O)Cn2c(Br)nc3c2c(=O)n(C)c(=O)n3C)cc1,-3%
18,CCOc1cc(/C=C2/N=C(C)C(C(=O)OC)=C2O)ccc1O,31.3%
19,O=C(Cn1cnc2ccccc2c1=O)NCCC(=O)Nc1ccc2c(c1)OCCO2,-6.6%
20,CCOc1ccccc1C1N(c2ccc(OC)cc2)C(=O)C2CCCN21 (centres undefined),2.6%
21,COc1cc2c(cc1NCc1ccccn1)oc1ccccc12,56.9% (active)
22,Cc1cc2c(C)cc(=O)oc2c2c1NCCC2,12.6%
23,CCc1ccc2c(c1)CCCN2C(=O)c1ccccc1C(=O)O,-10%
24,Cc1ccc(CC2CC(=O)N(c3ccncc3)C2=O)cc1 (centres undefined),1.2%
25,Cc1ccc(-n2ncc(C#N)c2/N=C/N2CCOCC2)cc1,14.1%
26,CN1C=CC2=C(C#N)C(N)C(C#N)(C#N)[C@H](c3ccccc3)[C@H]2C1 (some centres undefined),61% (active)

row,SMILES,inhibition
1,O=c1oc(-c2ccccc2NS(=O)(=O)c2ccccc2)nc2ccccc12,-2.5%
2,c1cnc2c(c1)ccc1cccnc12,-13% and -7.3%
3,O=C1C=C(Nc2ccccc2)c2ccccc2C1=O,64.6% (active)
4,O=C(NC1CCCCC1)c1cc(Cl)nc2ccccc12,1.4%
5,CN(Cc1cccnc1)C(=O)CC1C(=O)NCCN1Cc1ccc(-c2ccccc2)cc1 (centres undefined),8.9%
6,CCOc1ccccc1NC(=S)NCC1CCCO1 (centres undefined),-3.2%
7,O=C(O)/C(=C\c1ccccc1Cl)c1ccc(S(=O)(=O)N2CCCCC2)s1,-23%
8,CC(=O)NC(c1ccc(C)cc1)c1cc([N+](=O)[O-])c2cccnc2c1O (centres undefined),64.9% (active)
9,Cc1ccccc1C(=O)NNC(=O)C12CC3CC(CC(C3)C1)C2,7%
10,O=C(NNc1cc(N2CCOCC2)nc(N2CCOCC2)n1)c1ccc([N+](=O)[O-])cc1,56.3% (active)
11,CCOc1cc(N2CCOCC2)c(OCC)cc1NC1=NCCCCC1,50.1% (active)
12,CC1=CC(C)(C)N=C(NC#N)N1,2.4%
13,CCCN1CCN(CCCNC(=O)CCn2nc(-c3ccccc3)ccc2=O)CC1,-12.2%
14,CCCCCCC(=O)N=Nc1c(O)[nH]c2ccc([N+](=O)[O-])cc12,1.3%
15,Cc1ccc(C(=O)NCC(=O)OC(C)C(=O)NCCC2=CCCCC2)cc1C (centres undefined),4.6%
16,CCN(CC)c1ccc(/C=N/N2CCN(Cc3ccccc3)CC2)c(O)c1,53% (active)
17,CCN1C(=O)C2C(c3cccc(F)c3)NC(CC)(C(=O)OC)C2C1=O (centres undefined),2.1%
18,Cc1ccsc1C(=O)OC1CCOC1=O (centres undefined),-9.2%
19,Oc1ccc2ccccc2c1/C=N/n1cnnc1,40.6%
20,Cc1ccc(C2CC(=O)N3CN(c4ccc(Br)cc4)CSC3=C2C#N)o1 (centres undefined),-40.7%
21,Cc1cc(C)n2c(Nc3ccc4c(c3)OCCO4)c(-c3ccc(C)o3)nc2n1,0.2%
22,CN(C)c1ccc(C(=O)c2ccc(N(C)C)c(N)c2)cc1N,23.2%
23,OC(c1ccccc1)c1nc2ccccc2s1 (centres undefined),6%
24,CC(=O)Nc1c(NC(=O)CC#N)[nH]c2c(c1=O)c(=O)n(C)c(=O)n2C,15.1%
25,CCCS(=O)(=O)c1cn2cccc(N)c2c1S(=O)(=O)CCC,4%
26,O=[N+]([O-])c1ccc(OCCN2CCNCC2)cc1,-5.8%

row,SMILES,inhibition
1,COc1ccc(NC(=S)Nc2ncccc2C)c(OC)c1,10.1%
2,Cc1ccnc(NS(=O)(=O)c2ccc(NC(=O)C3COc4ccccc4O3)cc2)n1 (centres undefined),-9.4%
3,CCOC(=O)Cc1csc(NC(=O)NC2(C(F)(F)F)Oc3cc(Cl)c(Cl)cc3O2)n1,54.7% (active)
4,C/C(=N/NC(=O)c1ccccc1)C(=O)O,33.7%
5,CCOC(=O)/C(C#N)=C/c1ccc(OC)c(OC)c1,5%
6,CC(C)C(C)NC(=O)CN1C(=O)NC2(CCCc3ccccc32)C1=O (centres undefined),-2.2%
7,CCOc1ccc2nc(NS(=O)(=O)c3ccc4c(c3)n(C)c(=O)n4C)sc2c1,-21%
8,CC(=O)c1cccc(NC(=O)c2ccco2)c1,2.7%
9,O=C(Nc1ccc2[nH]c(=O)[nH]c2c1)Nc1ccc(F)cc1F,55.8% (active)
10,COc1ccccc1CN1CCCCC1C(=O)O (centres undefined),-6.1%
11,CC(C)c1cc(Nc2cccc(O)c2)cc(C(C)C)c1O,53.6% (active)
12,CCOC(=O)c1ccccc1N/C=C1\CCCCC1=O,-11.5%
13,C=CCNC(=S)Nc1ccc2nsnc2c1,9.9%
14,COC(=O)c1c(C)[nH]c(O)c1C=Nc1ccc(C#N)cc1,1.7%
15,COc1ccc(OC)c(-n2c(=S)[nH]c3c(sc(=S)n3-c3ccccc3)c2=O)c1,9.2%
16,CCOC(=O)c1cc(CC)sc1/N=C/C1=C(O)CC(C)(C)CC1=O,7.3%
17,Cc1ccsc1C=Nc1ccc(O)cc1,45.3%
18,CCOc1cc(NC(=S)NCC2CCCO2)c(OCC)cc1NC(=O)c1ccc(F)cc1 (centres undefined),54.9% (active)
19,COc1cc(OC)c(C2C(C#N)=C(N)Oc3cc(C)n(CCCN4CCOCC4)c(=O)c32)cc1OC (centres undefined),61.6% (active)
20,Cc1ccc(C)c2nc3sc(C(=O)N4CCOCC4)c(N)c3cc12,2.2%
21,COc1ccc2[nH]c3c(=O)n(Cc4ccc(C(=O)NCC5CCCO5)cc4)c(=S)[nH]c3c2c1 (centres undefined),3.5%
22,CCCc1nc(SCC(=O)c2ccc(OC)cc2)c2c(=O)n(C)c(=O)n(C)c2n1,-2.5%
23,C=CCn1c(O)c(C(CC)=NCCN2CCOCC2)c(=O)[nH]c1=O,-15.4%
24,O=C(Oc1c(CN2CCOCC2)cc(Cl)c2cccnc12)c1ccc(F)cc1,40.1%
25,CCCC(=O)Nc1nc(C)c(-c2csc(Nc3ccc(Cl)cc3)n2)s1,38.4%
26,Cc1ccnc(N=Cc2c(O)ccc3oc4c(c23)CCCC4)c1,51.1% (active)

row,SMILES,inhibition
1,Cc1ccc(/C=C2\SC(=S)N(C3CCS(=O)(=O)C3)C2=O)cc1 (centres undefined),-2.5%
2,COc1ccc(/C=N\n2nnc3ccccc32)cc1,-4.2%
3,O=C(O)CCCCCNS(=O)(=O)c1cccc2c1C(=O)c1ccccc1C2=O,31.4%
4,O=C(Cc1ccc(Cl)cc1)N/N=C/c1cccs1,15.1%
5,COc1cc(CC(=O)OCC(=O)Nc2ccc([N+](=O)[O-])cc2)cc(OC)c1OC,5.9%
6,COc1ccc(C2C3=C(Nc4ncnn42)c2ccccc2CC3)cc1OC (centres undefined),38.6%
7,Cc1ccc2c(c1)C(O)(CC(=O)c1ccc(C)s1)C(=O)N2 (centres undefined),4.5%
8,O=C(O)c1[nH]c2ccccc2c1C=NCc1ccccc1Cl,-5%
9,O=C(O)C1C(c2ccccc2)C(C(=O)Oc2ccccc2)C1c1ccccc1 (centres undefined),-2.4%
10,O=c1[nH]c2ccccc2n2c(-c3ccccc3)nnc12,74.5% (active)
11,CCOc1cc(NC(=O)C2CCCO2)c(OCC)cc1NC(C)=O (centres undefined),6.8%
12,c1ccc(COc2cccc(CNCc3ccccn3)c2)cc1,-10.4%
13,Cc1ccc(C)c(NC(=O)CCC(=O)NNC(=O)C(c2ccccc2)c2ccccc2)c1,-16.3%
14,COc1ccc(NC(=O)CCC(=O)OCc2ccc(C(=O)Oc3ccc(Cl)cc3)cc2)cc1,-5.2%
15,COc1cccc(NC(=S)N(Cc2ccc(Cl)cc2)Cc2ccc(C(=O)O)cc2)c1,-30.6%
16,COc1cc(CNc2ccc(N3CCN(C(C)=O)CC3)cc2)ccc1OCc1ccccc1,38.7%
17,CN(C)/C=C1/Oc2c(ccc3ccccc23)C1=O,59.2% (active)
18,COc1ccc2ccccc2c1C1CC(=O)N2CN(C3CCCCC3)CSC2=C1C#N (centres undefined),52.1% (active)
19,Cc1ccc(Nc2nnc(SCc3cc(=O)n4ccsc4n3)s2)c(C)c1,8.6%
20,Cc1ccc(C2=NC(=O)/C(=C/c3cc(O)c(O)c(Br)c3)S2)cc1,53.2% (active)
21,O=C(CSc1ccc2nnc(-c3ccccc3)n2n1)NCc1ccc2c(c1)OCO2,2.7%
22,Cn1c(=O)c2c(nc(N3CCCC3)n2CC(O)CO)n(C)c1=O (centres undefined),-12.4%
23,O=C(COc1ccc([N+](=O)[O-])cc1)NCc1ccncc1,-2.2%
24,COc1cc(OC)c(/C=N/NC(=O)c2ccncc2)cc1Br,-19.4%
25,COc1ccc(N)c2c1OCCC2=O,59.8% (active)
26,COc1cc(SC)ccc1C(=O)N1CCN(c2ccccc2)CC1,5.9%
